Test results published in publication PMC4336329 (PLoS ONE, 2015).
The whole screen tested about 310,000 compounds, of which about 14,000 (4.5%) showed an effect of 50% or more. The effect is printed as a negative number. The full list was thinned out, with strong results kept by preference.

Each compound was assayed against human ether-à-go-go-related gene (hERG) potassium channel (human, UniProt Q12809) (assay: primary screen, population patch clamp on CHO cells stably expressing hERG; higher = less effect of the substance).
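Further: peak tail current of the secondary pulse compared with the same well before compound.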

human ether-à-go-go-related gene (hERG) potassium channel, sequence (Q12809 whole entry, looked up): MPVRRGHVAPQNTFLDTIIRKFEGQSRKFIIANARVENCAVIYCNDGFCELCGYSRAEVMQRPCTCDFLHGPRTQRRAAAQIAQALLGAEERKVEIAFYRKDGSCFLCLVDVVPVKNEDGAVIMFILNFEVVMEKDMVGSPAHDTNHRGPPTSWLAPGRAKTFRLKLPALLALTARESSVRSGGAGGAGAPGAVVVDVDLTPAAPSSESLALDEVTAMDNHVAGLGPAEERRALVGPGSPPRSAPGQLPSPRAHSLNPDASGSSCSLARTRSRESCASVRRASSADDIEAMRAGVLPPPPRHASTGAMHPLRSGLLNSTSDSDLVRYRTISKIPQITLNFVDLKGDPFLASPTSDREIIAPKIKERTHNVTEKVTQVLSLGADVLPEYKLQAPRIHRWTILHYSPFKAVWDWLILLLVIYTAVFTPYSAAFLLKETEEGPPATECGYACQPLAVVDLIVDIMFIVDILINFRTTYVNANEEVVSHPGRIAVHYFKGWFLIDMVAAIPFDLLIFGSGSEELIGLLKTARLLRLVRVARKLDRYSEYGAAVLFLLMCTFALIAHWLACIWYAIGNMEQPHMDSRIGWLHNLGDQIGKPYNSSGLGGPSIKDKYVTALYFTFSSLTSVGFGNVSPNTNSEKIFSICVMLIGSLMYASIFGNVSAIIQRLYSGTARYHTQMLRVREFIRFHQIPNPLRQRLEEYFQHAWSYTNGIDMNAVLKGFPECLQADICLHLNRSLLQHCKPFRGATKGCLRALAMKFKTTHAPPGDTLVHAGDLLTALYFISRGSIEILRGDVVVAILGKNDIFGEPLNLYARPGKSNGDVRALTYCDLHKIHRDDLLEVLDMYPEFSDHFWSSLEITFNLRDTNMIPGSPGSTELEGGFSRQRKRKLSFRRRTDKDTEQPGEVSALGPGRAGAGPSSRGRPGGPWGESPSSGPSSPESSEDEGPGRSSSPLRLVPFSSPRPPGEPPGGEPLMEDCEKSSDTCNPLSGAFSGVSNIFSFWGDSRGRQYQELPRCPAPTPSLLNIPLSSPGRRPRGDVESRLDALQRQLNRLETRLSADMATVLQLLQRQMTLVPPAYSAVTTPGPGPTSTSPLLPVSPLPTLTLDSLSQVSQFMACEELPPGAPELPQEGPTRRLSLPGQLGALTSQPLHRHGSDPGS

SMILES | hERG current change (%, negative = inhibition) at 10uM
CCOc1ccc(C(=O)Nc2ccc(N3CCN(C)CC3)cc2)cc1 | -50.2%
CCC(=O)N1CCN(c2ccc(Cl)cc2NC(=O)c2cccc([N+](=O)[O-])c2)CC1 | -49.2%
CCOc1cccc(/C=N/N2C(=O)CSC2=S)c1O | 24.2%
O=C(CN1CCN(Cc2ccc(F)cc2)CC1)NCCc1ccccc1 | -13.6%
COc1ccc(NC(=O)CSc2nnc(-c3ccoc3C)n2CC2CCCO2)cc1 (stereo not drawn) | -5.04%
COc1cc2cnc(-c3ccccc3)c(-c3cc(OC)c(OC)c(OC)c3)c2cc1OC | -0.323%
O=C(N/C(=C/c1ccc(Br)cc1)C(=O)N1CCCC1)c1ccccc1F | -71.5%
Clc1ccc(-c2nnc3c4ccccc4nc(N4CCOCC4)n23)cc1Cl | -64.7%
COc1ccc(C)cc1S(=O)(=O)NC1CCCCC1C (stereo not drawn) | 5.07%
CCOc1cccc(C=NCCc2ccc(OC)c(OC)c2)c1O | 12.4%
Cc1c(O)ccc2c(CN(C)Cc3ccccc3)cc(=O)oc12 | 10.2%
Cc1cccc(NC(=O)c2ccc(CN3CCN(Cc4ccccc4)CC3)cc2)c1 | -80.3%
CC(C)CCN1CCN(C2CCN(c3ccccc3)CC2)CC1CCO (stereo not drawn) | -60.9%
CCCCn1c(N)c(NCc2ccccc2OC)c(=O)[nH]c1=O | 12.2%
CCCCCn1c(CN2CCN(Cc3ccccc3)CC2)nc2c1c(=O)[nH]c(=O)n2C | -72.3%
CS(=O)(=O)N(CC(=O)N1CCN(c2cccc(Cl)c2)CC1)c1cccc(F)c1 | -33.8%
O=c1c2cc(NC(=S)N3CCCC3)ccc2nc2n1CCCCC2 | -28%
O=C(Nc1cccc(F)c1)c1cc(S(=O)(=O)N2CCOCC2)ccc1N1CCCC1 | -34.2%
Cc1cccc(C)c1OCC(=O)N/N=C/c1cc2c(cc1[N+](=O)[O-])OCO2 | -4.6%
CCCCNC(=O)CC1N=C2c3ccccc3N=C(SCC(=O)Nc3ccccc3C)N2C1=O (stereo not drawn) | -0.929%
CCN(CC)S(=O)(=O)c1cccc(NC(=S)NC(=O)/C=C/c2ccc(S(=O)(=O)N3CCOCC3)cc2)c1 | -6.82%
O=C(OCC(=O)N1CCCc2ccccc21)c1ccc(Cl)nc1 | -3.94%

SMILES | hERG current change (%, negative = inhibition) at 10uM
CC(C)(C)OC(=O)N1CCC(C(=O)NCC2CCCO2)CC1 (stereo not drawn) | 16.5%
Cc1nn(-c2nc3ccccc3s2)c(N)c1Sc1ccc(F)cc1 | 7.4%
C=CCn1c(SCCN2CCCCC2)nc2c1c(=O)[nH]c(=O)n2C | -47.3%
COC(=O)C1=C(C)N(Cc2cccnc2)C(=O)C1 | -0.706%
COc1cc(-c2nnc3sc(C4CCCCC4)nn23)cc(OC)c1OC | -43.7%
COc1ccc(C(=O)N2CCN(Cc3ccc(OC)c(OC)c3)CC2)cc1.O=C(O)C(=O)O | 0.702%
CC(=O)c1c(C)[nH]c(C(=O)OCC(=O)C(C)(C)C)c1C | -2.38%
COc1ccc(N2CCN(C(c3ccc4ncccc4c3)c3nnnn3C(C)C)CC2)cc1 (stereo not drawn) | -51.7%
CN(Cc1ccccc1)C(=O)c1ccc(Cl)c([N+](=O)[O-])c1 | -53.5%
CC(C)C(c1nnnn1Cc1ccco1)N1CCN(C2CCCC2)CC1.Cl (stereo not drawn) | -3.68%
CSc1ncccc1C(=O)OCC(=O)c1ccccc1 | 35%
Cn1ccnc1COc1ccc(C=O)cc1 | 10.4%
CCN(c1ccccc1)S(=O)(=O)c1ccc(OCC(=O)N2CCCC2)cc1 | -10.4%
Cc1c(C(=O)N(Cc2ccccc2)C2CCS(=O)(=O)C2)oc2ccccc12 (stereo not drawn) | -38.5%
COC(=O)c1ccc(C)c(NC(=O)CN2C(=O)c3ccccc3S2(=O)=O)c1 | 6.46%
O=C(O)CCCCCN1C(=O)C(O)=C(C(=O)/C=C/c2ccccc2)C1c1ccc2c(c1)OCO2 (stereo not drawn) | 1.89%
Cc1ccc(C(OCC(O)CNCc2ccc(F)cc2)c2ccccc2)cc1.O=C(O)C(=O)O (stereo not drawn) | -75.7%
COc1ccccc1CNC(=O)COc1ccc2c(c1)CCC2 | -1.2%
CC(C)CCOP(N)(=O)Oc1ccccc1 (stereo not drawn) | 9.05%
O=C(C1CCN(S(=O)(=O)c2cccc3cccnc23)CC1)N1CCN(C2CCCCC2)CC1 | -0.647%
O=[N+]([O-])c1ccccc1/C=N\N1CCN(Cc2ccccc2Cl)CC1 | 9.77%
c1ccc(Cc2noc(CN3CCCN(C4Cc5ccccc5C4)CC3)n2)cc1 | -80%

SMILES | hERG current change (%, negative = inhibition) at 10uM
CCN(Cc1ccncc1)Cc1ccc(OC)cc1OC.O=C(O)C(=O)O | -51.4%
O=S(=O)(c1ccccc1)N1CCN(C(=S)Nc2ccc(F)cc2)CC1 | -3.33%
CCOC(=O)c1cc(-c2ccccc2)sc1NC(=O)CC | 1.19%
O=C(CCc1nnc(C2CCCCC2)o1)N1CCN(Cc2ccccc2)CC1 | 5.53%
COc1ccccc1OCC(=O)Nc1c2c(nn1-c1ccccc1)CS(=O)(=O)C2 | -8.22%
Cc1ccc(C(=O)COC(=O)CNC(=O)Cc2ccccc2)cc1 | -2.44%
Cc1ccc(NC(=O)CSc2nnc(-c3ccncc3)s2)cc1 | 5.52%
Cc1c(C)c2ccc(OCC(=O)N3CCN(c4ccc(F)cc4)CC3)c(C)c2oc1=O | 2.26%
COc1ccc(NS(=O)(=O)c2ccc(O)c(C(=O)OCC(=O)N3CCCCC3)c2)cc1 | -7.02%
COc1ccc(S(=O)(=O)Cc2ccc(C(=O)NCCc3ccc(S(N)(=O)=O)cc3)o2)cc1 | 10.1%
COc1cc(C)c(-c2nc(CN3C[C@@H]4C[C@@H](C3)c3cccc(=O)n3C4)c(C)o2)cc1C | -57.6%
CCCCCCCN1C(Nc2ccccc2)=NC[C@@H]1CC(C)C | -73.7%
O=C(Nc1nccs1)C1CCN(S(=O)(=O)c2ccc(Cl)c(C(F)(F)F)c2)CC1 | -0.668%
CN=C(NC1CCCCC1)c1ccc([N+](=O)[O-])cc1 | 1.68%
CN(C)C(=O)CSc1ccc(S(=O)(=O)N2CCOCC2)cn1 | 10.6%
Cc1[nH]c2ccccc2c1C(=O)C(=O)N1CCC2(CC1)OCCO2 | 7.95%
CCOC(=O)c1cnc2c(ccc3ccccc32)c1NCCCN(C)C | -47%
CCCCNC(=O)NS(=O)(=O)c1cnccc1Sc1ccc(Cl)cc1 | 12.1%
CCN1CCN(c2ccc(S(=O)(=O)N3CCCCC3)cc2NC(=O)/C=C/c2cccc(OC)c2OC)CC1 | -18.9%
CCCCC(=O)OCC(=O)Nc1ccc(C)c(F)c1 | 14.6%
Cc1ccccc1NC(=O)NCc1ccc2c(c1)OCO2 | 11.6%
CCOC(=O)C1=CCN(Cc2ccccc2)CC1.Cl | 12.8%

SMILES | hERG current change (%, negative = inhibition) at 10uM
CCOC(=O)Cc1c(C)nc2c(-c3ccccc3)c[nH]n2c1=O | 2.48%
CC(C)N(C(=O)CSc1nnc(CSc2ncccn2)n1C)C(C)C | 32.8%
CN(CC(=O)Nc1ccc(Cl)cc1)C(=O)CCNC(=O)c1ccc(Cl)cc1 | -67.7%
Cc1cccc(-n2cnc3c(c2=O)c2nc4ccccc4nc2n3Cc2ccco2)c1 | -63.7%
CCN(CC)S(=O)(=O)c1ccc(-c2nnc(SCC(=O)Nc3nnc(C)s3)n2CC)cc1 | 12.2%
CCOc1ccc(Br)cc1C(=O)N/N=C/c1ccccn1 | -40.8%
COc1ccccc1/C=C/CN1CCC(Oc2ccc(C(=O)N3CCCCC3)cc2)CC1 | -44.6%
Cc1ccc(C(=O)NNC(=O)c2ccc(Br)s2)cc1S(=O)(=O)N1CCOCC1 | -26.2%
COc1ccc(OC)c(CN2CCC(C(=O)N3CCN(c4ccccc4F)CC3)CC2)c1.O=C(O)C(=O)O | -65.3%
Cc1ccc(C(=O)N/C(=C/c2ccccc2)C(=O)NC(Cc2ccccc2)C(=O)O)cc1 (stereo not drawn) | 8.07%
O=C(c1cnn2ccccc12)N(Cc1ccco1)C1CCCC1 | 4.7%
O=C1N(CN2C(=O)C3(OCCO3)c3ccccc32)c2ccccc2C12OCCO2 | 17.1%
C/C(CC(=O)Nc1ccccn1)=N\NC(=O)Cc1cccc2ccccc12 | 1.01%
CCOc1ccccc1C(=O)NC1CCN(CC(=O)Nc2cc(OC)ccc2OC)CC1 | -77.2%
Cc1ccc(CN2CCN(Cc3cnc(N4CCOCC4)s3)CC2CCO)cc1 (stereo not drawn) | -46.7%
O=C1OC/C(=C(/O)c2ccc(Cl)cc2)C1=O | 17%
O=S(=O)(c1ccc(Cl)cc1)N1CCN(CCc2ccccc2)CC1 | -3.7%
O=C(NNC(=O)c1ccc([N+](=O)[O-])o1)c1ccccc1 | -6.59%
Cc1ccccc1CSCc1ccc(C(=O)NCCCN2CCOCC2)o1 | -47.6%
O=C(O)C(=O)O.O=C(c1ccccc1)c1ccc(OCC(O)CNCc2cccc(Cl)c2)cc1 (stereo not drawn) | -60.3%
O=C(c1cc(F)c(F)cc1Cl)N1CCN(c2ncccn2)CC1 | 16.4%
